Assay results published in the supplement of paper PMC10849652.
About 7,900 targets were measured; listed, in parts, are those with a hit and a random draw of the rest. About 0.6% of all pairs of compound and target were hits.

How the values were obtained:
Test in all cases: log2 fold change, soluble protein after heating vs DMSO (PISA); higher = thermal stabilisation; K562 cells, 10 uM, 30 min; active = over 0.2 and 3.5 SD of the protein, either way, in both replicates (recomputed)
[1] = compound: C1=CC=C(C=C1)[C@H](COC2=CC3=C(C=C2)NC(=O)N3)NC(=O)C4=CC=CN(C4=O)CC5=CC(=C(C=C5)F)F
Method in brief: (§1)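 K562 cells at 2×10^6 cells/mL were treated for 30 min with 10 μM compound, and aliquots were heated for 3 min over 48°C-58°C before pooling. Extraction used PBS with 0.5% NP-40 at 4°C, and soluble protein was the supernatant after 21,000xg for 90 min, measured by TMTpro 16plex LC-MS/MS with channel sums equalised. Thermal stability values, relative to control samples and from duplicates, are log2 fold changes.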

[2] = compound: CC1=C(SC2=C1C(=N[C@H](C3=NN=C(N32)C)CC(=O)N)C4=CC=C(C=C4)Cl)C
Method in brief: as §1

[3] = compound: CC1=C2C(=CC=C1)N=C(N(C2=O)C3=CC=CC=C3C)CN4C=NC5=C(N=CN=C54)N
Method in brief: as §1

[4] = compound: Cc1sc2c(c1C)C(c1ccc(Cl)cc1)=N[C@@H](CC(=O)OC(C)(C)C)c1nnc(C)n1-2
Method in brief: as §1

[5] = compound: c1ccc([C@@H]2C[C@H]2NC2CCNCC2)cc1
Method in brief: as §1

Sequence of UniProt Q13356 (Q13356 whole entry, looked up): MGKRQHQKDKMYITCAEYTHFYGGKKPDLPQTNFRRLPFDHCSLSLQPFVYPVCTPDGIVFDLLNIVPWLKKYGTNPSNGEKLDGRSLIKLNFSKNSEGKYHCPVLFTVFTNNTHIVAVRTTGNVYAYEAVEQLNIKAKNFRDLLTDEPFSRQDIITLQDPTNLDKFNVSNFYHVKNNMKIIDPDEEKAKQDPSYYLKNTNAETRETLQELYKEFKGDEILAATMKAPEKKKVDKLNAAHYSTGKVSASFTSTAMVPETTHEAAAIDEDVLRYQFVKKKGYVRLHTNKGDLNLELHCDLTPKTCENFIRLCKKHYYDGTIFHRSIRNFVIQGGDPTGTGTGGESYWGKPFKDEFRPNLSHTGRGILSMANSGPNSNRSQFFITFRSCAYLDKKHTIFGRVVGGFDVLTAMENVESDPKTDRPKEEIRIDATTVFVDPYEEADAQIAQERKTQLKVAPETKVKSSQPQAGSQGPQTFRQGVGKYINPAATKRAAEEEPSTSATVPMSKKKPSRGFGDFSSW
Sequence of UniProt Q9NR12 (Q9NR12 whole entry, looked up): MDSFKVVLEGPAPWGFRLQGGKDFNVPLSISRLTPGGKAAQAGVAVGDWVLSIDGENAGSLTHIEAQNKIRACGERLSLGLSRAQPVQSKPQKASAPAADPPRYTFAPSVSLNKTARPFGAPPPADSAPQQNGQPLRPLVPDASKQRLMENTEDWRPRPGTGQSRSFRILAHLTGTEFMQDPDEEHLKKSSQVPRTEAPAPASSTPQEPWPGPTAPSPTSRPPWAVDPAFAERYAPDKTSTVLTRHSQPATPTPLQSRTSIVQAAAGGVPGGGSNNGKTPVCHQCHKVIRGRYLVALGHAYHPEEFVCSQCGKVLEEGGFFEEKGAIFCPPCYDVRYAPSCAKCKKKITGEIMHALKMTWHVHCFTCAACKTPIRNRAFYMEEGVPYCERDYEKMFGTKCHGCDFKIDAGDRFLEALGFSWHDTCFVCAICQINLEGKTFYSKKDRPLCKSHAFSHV
Sequence of UniProt P50897 (P50897 whole entry, looked up): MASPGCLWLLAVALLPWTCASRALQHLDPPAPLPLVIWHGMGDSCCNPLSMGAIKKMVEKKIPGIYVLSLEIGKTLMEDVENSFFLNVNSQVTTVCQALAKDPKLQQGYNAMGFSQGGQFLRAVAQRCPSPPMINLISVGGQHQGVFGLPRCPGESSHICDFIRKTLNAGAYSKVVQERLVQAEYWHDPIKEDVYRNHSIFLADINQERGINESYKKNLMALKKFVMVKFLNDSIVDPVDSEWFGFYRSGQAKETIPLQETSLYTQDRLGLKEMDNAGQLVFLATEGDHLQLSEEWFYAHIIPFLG
Sequence of UniProt P25788 (P25788 whole entry, looked up): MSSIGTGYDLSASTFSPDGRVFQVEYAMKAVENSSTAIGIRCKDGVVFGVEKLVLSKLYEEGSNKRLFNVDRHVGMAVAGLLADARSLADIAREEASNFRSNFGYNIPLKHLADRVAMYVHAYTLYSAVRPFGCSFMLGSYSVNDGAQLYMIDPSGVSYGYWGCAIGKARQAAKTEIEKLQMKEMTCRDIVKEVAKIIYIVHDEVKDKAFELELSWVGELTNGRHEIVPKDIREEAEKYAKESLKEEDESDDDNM
Sequence of UniProt P51665 (P51665 whole entry, looked up): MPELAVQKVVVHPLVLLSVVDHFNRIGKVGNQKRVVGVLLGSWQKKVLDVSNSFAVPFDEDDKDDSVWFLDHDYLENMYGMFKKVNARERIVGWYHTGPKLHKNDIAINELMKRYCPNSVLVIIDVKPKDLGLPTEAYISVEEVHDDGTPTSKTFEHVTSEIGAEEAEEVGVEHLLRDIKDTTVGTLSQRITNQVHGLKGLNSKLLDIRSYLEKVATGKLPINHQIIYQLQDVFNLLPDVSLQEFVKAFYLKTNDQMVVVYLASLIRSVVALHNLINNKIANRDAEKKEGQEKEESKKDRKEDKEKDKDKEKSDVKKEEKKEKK
Sequence of UniProt Q15365 (Q15365 whole entry, looked up): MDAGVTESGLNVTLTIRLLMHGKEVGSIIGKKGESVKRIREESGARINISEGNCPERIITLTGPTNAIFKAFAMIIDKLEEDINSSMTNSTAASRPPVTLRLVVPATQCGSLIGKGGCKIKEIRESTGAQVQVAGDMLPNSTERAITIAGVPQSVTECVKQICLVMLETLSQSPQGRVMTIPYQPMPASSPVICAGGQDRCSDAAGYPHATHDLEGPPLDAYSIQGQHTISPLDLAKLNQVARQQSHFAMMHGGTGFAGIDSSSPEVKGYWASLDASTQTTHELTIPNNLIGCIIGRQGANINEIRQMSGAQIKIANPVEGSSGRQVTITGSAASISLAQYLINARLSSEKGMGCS
Sequence of UniProt Q9H814 (Q9H814 whole entry, looked up): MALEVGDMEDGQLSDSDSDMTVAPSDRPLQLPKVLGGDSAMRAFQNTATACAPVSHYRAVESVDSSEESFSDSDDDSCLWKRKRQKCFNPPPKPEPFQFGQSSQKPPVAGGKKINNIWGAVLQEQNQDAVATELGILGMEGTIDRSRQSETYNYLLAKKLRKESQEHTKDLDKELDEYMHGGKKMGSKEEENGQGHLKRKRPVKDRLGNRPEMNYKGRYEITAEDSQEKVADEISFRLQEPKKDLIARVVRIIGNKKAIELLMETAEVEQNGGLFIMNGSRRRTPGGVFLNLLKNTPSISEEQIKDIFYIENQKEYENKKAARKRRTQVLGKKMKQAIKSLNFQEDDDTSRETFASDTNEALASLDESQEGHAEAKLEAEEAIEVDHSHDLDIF
Sequence of UniProt Q86UU1 (Q86UU1 whole entry, looked up): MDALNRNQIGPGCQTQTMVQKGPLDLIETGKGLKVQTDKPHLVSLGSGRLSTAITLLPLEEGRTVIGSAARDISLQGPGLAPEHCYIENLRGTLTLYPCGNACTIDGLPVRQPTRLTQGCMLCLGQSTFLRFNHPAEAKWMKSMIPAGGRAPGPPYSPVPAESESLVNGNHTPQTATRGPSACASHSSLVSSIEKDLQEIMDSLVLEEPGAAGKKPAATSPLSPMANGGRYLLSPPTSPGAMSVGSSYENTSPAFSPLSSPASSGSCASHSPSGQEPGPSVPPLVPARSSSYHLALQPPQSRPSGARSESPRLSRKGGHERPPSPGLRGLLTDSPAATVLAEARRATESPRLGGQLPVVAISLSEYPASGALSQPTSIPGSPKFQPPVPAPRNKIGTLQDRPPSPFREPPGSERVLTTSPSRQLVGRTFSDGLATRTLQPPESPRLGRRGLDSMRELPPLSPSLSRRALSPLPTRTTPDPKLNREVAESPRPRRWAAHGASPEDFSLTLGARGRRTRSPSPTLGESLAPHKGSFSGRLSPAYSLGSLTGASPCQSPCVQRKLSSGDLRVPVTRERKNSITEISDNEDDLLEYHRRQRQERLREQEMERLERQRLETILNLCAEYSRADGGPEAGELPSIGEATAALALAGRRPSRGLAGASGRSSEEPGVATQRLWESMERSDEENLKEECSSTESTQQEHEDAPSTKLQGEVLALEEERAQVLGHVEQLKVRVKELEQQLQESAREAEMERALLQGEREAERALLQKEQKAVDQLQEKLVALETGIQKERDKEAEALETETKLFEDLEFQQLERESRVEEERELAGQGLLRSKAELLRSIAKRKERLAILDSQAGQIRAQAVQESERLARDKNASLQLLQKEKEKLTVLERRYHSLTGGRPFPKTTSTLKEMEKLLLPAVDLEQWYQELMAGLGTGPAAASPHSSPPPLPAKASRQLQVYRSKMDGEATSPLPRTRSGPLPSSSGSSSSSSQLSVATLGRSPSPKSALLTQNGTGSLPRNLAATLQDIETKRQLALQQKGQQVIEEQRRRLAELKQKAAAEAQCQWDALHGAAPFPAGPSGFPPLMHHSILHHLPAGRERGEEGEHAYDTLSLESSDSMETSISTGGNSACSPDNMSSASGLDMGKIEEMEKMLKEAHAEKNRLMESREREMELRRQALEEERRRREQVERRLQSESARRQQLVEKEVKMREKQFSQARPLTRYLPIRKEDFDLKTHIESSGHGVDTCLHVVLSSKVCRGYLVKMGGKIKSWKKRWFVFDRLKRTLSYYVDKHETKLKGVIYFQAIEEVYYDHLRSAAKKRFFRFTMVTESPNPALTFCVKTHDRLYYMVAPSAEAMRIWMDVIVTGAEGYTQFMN
Sequence of UniProt Q5JRX3 (Q5JRX3 whole entry, looked up): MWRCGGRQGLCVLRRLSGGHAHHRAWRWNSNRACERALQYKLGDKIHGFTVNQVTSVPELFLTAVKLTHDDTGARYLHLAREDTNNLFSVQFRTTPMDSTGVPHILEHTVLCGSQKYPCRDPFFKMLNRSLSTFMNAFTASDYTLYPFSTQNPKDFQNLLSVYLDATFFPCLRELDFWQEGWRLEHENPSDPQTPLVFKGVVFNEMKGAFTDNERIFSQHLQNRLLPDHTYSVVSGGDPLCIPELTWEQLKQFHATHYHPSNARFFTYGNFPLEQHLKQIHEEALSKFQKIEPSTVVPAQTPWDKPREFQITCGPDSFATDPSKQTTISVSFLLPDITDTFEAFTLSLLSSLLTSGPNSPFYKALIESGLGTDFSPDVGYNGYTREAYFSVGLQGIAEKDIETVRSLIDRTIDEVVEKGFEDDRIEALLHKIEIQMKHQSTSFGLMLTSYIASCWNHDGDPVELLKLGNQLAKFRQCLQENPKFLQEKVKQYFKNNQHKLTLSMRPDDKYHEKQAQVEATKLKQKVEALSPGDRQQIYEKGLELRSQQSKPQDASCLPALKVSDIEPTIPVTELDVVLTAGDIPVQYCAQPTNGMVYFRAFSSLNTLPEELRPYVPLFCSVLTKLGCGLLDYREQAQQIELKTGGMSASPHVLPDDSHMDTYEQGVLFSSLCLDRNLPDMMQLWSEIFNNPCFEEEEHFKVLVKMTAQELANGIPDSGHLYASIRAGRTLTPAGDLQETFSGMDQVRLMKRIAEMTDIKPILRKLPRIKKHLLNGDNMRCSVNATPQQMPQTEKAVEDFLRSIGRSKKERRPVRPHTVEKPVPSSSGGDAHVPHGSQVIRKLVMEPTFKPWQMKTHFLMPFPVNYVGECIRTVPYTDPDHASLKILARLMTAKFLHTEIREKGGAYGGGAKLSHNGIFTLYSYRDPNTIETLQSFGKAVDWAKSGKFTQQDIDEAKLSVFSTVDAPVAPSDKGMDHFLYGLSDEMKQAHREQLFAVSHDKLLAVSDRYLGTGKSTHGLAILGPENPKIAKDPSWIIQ

Row | Target | log2 fold change [1] | log2 fold change [2] | log2 fold change [3] | log2 fold change [4] | log2 fold change [5]
1 | PPP1R12B isoform 6 (UniProt O60237) | -0.051 (inactive) |  |  |  | 
2 | PDE4A (UniProt P27815) | -0.11 (inactive) | 0.128 (inactive) | 0.102 (inactive) | -0.112 (inactive) | 0.201 (inactive)
3 | POLR1A (UniProt O95602) | 0.049 (inactive) | -0.043 (inactive) | -0.044 (inactive) | 0.096 (inactive) | -0.015 (inactive)
4 | PHLDB1 isoform 2 (UniProt Q86UU1) | -0.006 (inactive) | 0.073 (inactive) | 0.081 (inactive) | 0.008 (inactive) | 0.002 (inactive)
5 | PIKFYVE (UniProt Q9Y2I7) | -0.077 (inactive) | 0.106 (inactive) | 0.111 (inactive) | 0.068 (inactive) | -0.009 (inactive)
6 | PTMA (UniProt P06454) | 0.029 (inactive) | 0.017 (inactive) | -0.105 (inactive) | -0.166 (inactive) | -0.009 (inactive)
7 | PHAX (UniProt Q9H814) | 0.014 (inactive) | -0.019 (inactive) | -0.015 (inactive) | -0.024 (inactive) | 0.022 (inactive)
8 | PDLIM7 (UniProt Q9NR12) | -0.04 (inactive) | 0.044 (inactive) | 0.092 (inactive) | -0.023 (inactive) | -0.011 (inactive)
9 | PRKX (UniProt P51817) | -0.754 (active) |  |  |  | 
10 | PRPF38B (UniProt Q5VTL8) | 0.038 (inactive) | 0.066 (inactive) | 0.052 (inactive) | 0.056 (inactive) | 0.032 (inactive)
11 | PPT1 (UniProt P50897) | 0.047 (inactive) | 0.021 (inactive) | 0 (inactive) | -0.003 (inactive) | -0.003 (inactive)
12 | PJA2 (UniProt O43164) | 0.005 (inactive) | -0.042 (inactive) | 0.021 (inactive) | 0.006 (inactive) | 0.024 (inactive)
13 | PPIL2 (UniProt Q13356) | -0.028 (inactive) | 0.041 (inactive) | 0.098 (inactive) | -0.019 (inactive) | -0.011 (inactive)
14 | PCBP1 (UniProt Q15365) | -0.045 (inactive) | 0.047 (inactive) | 0.048 (inactive) | -0.03 (inactive) | 0 (inactive)
15 | PITRM1 isoform 2 (UniProt Q5JRX3) | 0.064 (inactive) | -0.08 (inactive) | 0.048 (inactive) | -0.083 (inactive) | 0 (inactive)
16 | PSMC3 (UniProt P17980) | 0.014 (inactive) | -0.083 (inactive) | -0.058 (inactive) | 0 (inactive) | 0 (inactive)
17 | PIK3C3 (UniProt Q8NEB9) | -0.038 (inactive) | 0.005 (inactive) | 0.009 (inactive) | 0.009 (inactive) | -0.01 (inactive)
18 | PNPLA8 (UniProt Q9NP80) | 0.024 (inactive) | 0.031 (inactive) | 0.007 (inactive) | -0.006 (inactive) | 0.024 (inactive)
19 | POLR2K (UniProt P53803) | 0.053 (inactive) | 0.06 (inactive) | 0.046 (inactive) | 0.032 (inactive) | -0.056 (inactive)
20 | PSMA3 (UniProt P25788) | 0.051 (inactive) | -0.062 (inactive) | -0.022 (inactive) | -0.036 (inactive) | -0.029 (inactive)
21 | PIP4P1 isoform 2 (UniProt Q86T03) | -0.016 (inactive) | -0.106 (inactive) | -0.118 (inactive) | -0.002 (inactive) | 0.05 (inactive)
22 | PSMD7 (UniProt P51665) | 0.033 (inactive) | -0.102 (inactive) | -0.024 (inactive) | 0.034 (inactive) | 0 (inactive)
23 | PRMT3 (UniProt O60678) | -0.1 (inactive) | 0.077 (inactive) | 0.024 (inactive) | -0.013 (inactive) | 0.001 (inactive)
24 | PEX11B (UniProt O96011) | -0.027 (inactive) | 0.056 (inactive) | -0.01 (inactive) | -0.008 (inactive) | -0.005 (inactive)
25 | PTK2B (UniProt Q14289) | -0.105 (inactive) | -0.098 (inactive) | 0.194 (inactive) | 0 (inactive) | -0.013 (inactive)
26 | PRKCD (UniProt Q05655) | -0.05 (inactive) | 0.082 (inactive) | 0.071 (inactive) | 0.004 (inactive) | -0.021 (inactive)
